Results reported in PubChem BioAssay (EPA / NIEHS).
Inconclusive results are not listed. Calls of active or inactive are those of the source. The calls were made as follows, unless noted: active = hit-call score of the fitted dose curve at least 0.9, where 1 is the maximum; inactive = score below 0.9.

What was measured:
[1] = target: Paired box protein Pax-6 (Homo sapiens) (UniProt P26367); assay: ATG_Pax6_CIS: Attagene CIS-FACTORIAL HepG2 Assay for human Paired Box 6 (PAX6) (AID 2282956); settings: HepG2 CIS-FACTORIAL PAX6 reporter transcription, RNA readout; actives raise or lower the signal
Procedure, shortened: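 Transient MRTU transfection of HepG2 → compound exposure 24 h → TriZol RNA, oligo(dT) RT → PCR, 6-FAM primer extension, HpaI cut → capillary electrophoresis; activity fitted both directions against DMSO.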

[2] = ATG_PXRE_CIS: Attagene CIS-FACTORIAL HepG2 Assay for human Pregnane X Receptor Element (PXRE) (AID 2282957); settings: HepG2 Attagene CIS-FACTORIAL PXRE reporter, mRNA; actives raise or lower the signal
Procedure, shortened: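 Transfect HepG2 with MRTUs (cis promoter elements); dose chemical, incubate 24 h; isolate RNA, RT with oligo(dT), PCR, 6-FAM label, HpaI cut, CE. Gain/loss fit vs DMSO.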

[3] = ATG_PPRE_CIS: Attagene CIS-FACTORIAL HepG2 Assay for human Peroxisome Proliferator-activated Response Element (PPRE) (AID 2282958); settings: HepG2 PPRE cis-element reporter, Attagene transcription factor profiling; actives raise or lower the signal
Procedure, shortened: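 Cells are first transfected transiently with the multiplexed reporter library, then dosed for 24 h. Total RNA is reverse-transcribed, amplified, fluorescently end-labeled and HpaI-cut before capillary electrophoresis; activity is fitted bidirectionally against DMSO controls.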

[4] = ATG_Sox_CIS: Attagene CIS-FACTORIAL HepG2 Assay for human SRY-box transcription factor (SOX) (AID 2282960); settings: HepG2 Attagene cis-factorial SOX reporter, mRNA; actives raise or lower the signal
Procedure, shortened: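 Transient MRTU transfection of HepG2; 24 h compound incubation; TriZol RNA, oligo(dT) RT, PCR, 6-FAM primer extension, HpaI cut, CE. Bidirectional fit, DMSO = baseline.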

[5] = target: Transcription factor Sp1 (Homo sapiens) (UniProt P08047); assay: ATG_Sp1_CIS: Attagene CIS-FACTORIAL HepG2 Assay for human Specificity Protein 1 (Sp1) (AID 2282961); settings: HepG2 Sp1 cis-reporter transcription, actives raise or lower the signal
Procedure, shortened: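 Endogenous Sp1 activity was gauged in human liver HepG2 cells bearing transfected reporter units under a cis-regulating promoter. After 24 h dosing, reporter mRNA was quantified by RT-PCR with capillary electrophoresis, and activity fitted bidirectionally versus DMSO.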

[6] = ATG_SREBP_CIS: Attagene CIS-FACTORIAL HepG2 Assay for human Sterol Regulatory Element Binding (SREBP) (AID 2282962); settings: HepG2 Attagene cis-factorial SREBP reporter, mRNA; actives raise or lower the signal
Procedure, shortened: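 Transfected HepG2 (cis-regulated reporter library, endogenous TFs) → compound 24 h → total RNA → oligo(dT) RT → reporter-specific PCR → FAM primer extension, HpaI cut → CE fluorescence. Fit bidirectional vs DMSO.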

[7] = target: Signal transducer and activator of transcription 3 (Homo sapiens) (UniProt P40763); assay: ATG_STAT3_CIS: Attagene CIS-FACTORIAL HepG2 Assay for human Signal Transducer and Activator of Transcription 3 (STAT3) (AID 2282963); settings: HepG2, Attagene cis-factorial STAT3 reporter transcription; actives raise or lower the signal
Procedure, shortened: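 HepG2 cells transiently transfected with cis-element-driven multiple reporter transcription units; after 24 h chemical exposure, reporter mRNA measured by RT-PCR, 6-FAM primer-extension labelling, HpaI digestion and capillary electrophoresis. Bidirectional fitting versus DMSO baseline.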

[8] = ATG_TA_CIS: Attagene CIS-FACTORIAL HepG2 Assay for human TA Basal Promoter (AID 2282964); settings: HepG2 Attagene CIS-factorial TA basal promoter reporter; actives raise or lower the signal
Procedure, shortened: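 Cis-factorial format in HepG2: reporters report endogenous factors, not chimeric Gal4 fusions. After 24 h treatment, reporter transcripts were measured by RT-PCR-capillary electrophoresis fluorescence, analysed bidirectionally versus DMSO.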

[9] = ATG_TAL_CIS: Attagene CIS-FACTORIAL HepG2 Assay for human TAL Basal Promoter (AID 2282966); settings: HepG2 Attagene cis-factorial TAL promoter reporter; actives raise or lower the signal;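 also: background control endpoint measuring basal TAL promoter reporter mRNA not a specific factor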
Procedure, shortened: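 Fluorescence of labelled reporter cDNA fragments, resolved by capillary electrophoresis, gave the readout. Human HepG2 liver cells carried transiently transfected cis-element reporter units and were treated for 24 hours; activity was fitted bidirectionally against DMSO.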

[10] = ATG_TGFb_CIS: Attagene CIS-FACTORIAL HepG2 Assay for human Transforming Growth Factor (TGF) (AID 2282967); settings: HepG2 Attagene CIS TGFb reporter, mRNA transcription; actives raise or lower the signal
Procedure, shortened: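 Multiplexed cis-reporter HepG2 system, 24 h treatment; mRNA induction read by fluorescence after RT-PCR and CE; DMSO negative control, bidirectional curve fitting.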

[11] = ATG_VDRE_CIS: Attagene CIS-FACTORIAL HepG2 Assay for human Vitamin D Receptor Element (VDRE) (AID 2282968); settings: HepG2 VDRE cis-reporter transcription, actives raise or lower the signal
Procedure, shortened: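 HepG2 cells transiently transfected with cis-element reporter units, dosed 24 h; reporter mRNA measured by RT-PCR, 6-FAM labeling, HpaI digestion and capillary electrophoresis. Activity fitted bidirectionally against DMSO baseline.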

[12] = target: X-box-binding protein 1 (Homo sapiens) (UniProt P17861); assay: ATG_Xbp1_CIS: Attagene CIS-FACTORIAL HepG2 Assay for human X-box Binding Protein 1 (XBP1) (AID 2282972); settings: HepG2 XBP1 cis-element reporter, Attagene multiplex; actives raise or lower the signal
Procedure, shortened: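 HepG2, transient MRTU transfection (cis-promoter driven), 24 h compound exposure. Total RNA → oligo(dT) RT → PCR → 6-FAM labeling → HpaI cut → CE. Bidirectional fit vs DMSO.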

[13] = ATG_M_19_TRANS: Attagene TRANS-FACTORIAL HepG2 Assay for M19 Transcription Factor (Internal Marker) (AID 2282974; active = hit-call score of the fitted dose curve at least 0.9, where 1 is the maximum); settings: HepG2 Attagene TRANS-FACTORIAL M19 internal marker reporter
Procedure, shortened: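 Cells: human HepG2, transiently transfected with multiplexed reporter transcription units. Exposure: 24 h. Detection: RT-PCR of reporter mRNA with capillary electrophoresis. Analysis: gain-of-signal vs DMSO.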

[14] = ATG_TCF_b_cat_CIS: Attagene CIS-FACTORIAL HepG2 Assay for human T-Cell-Factor with beta-catenin (TCF/b-cat) (AID 2282965); settings: HepG2 TCF/beta-catenin cis-reporter transcription, actives raise or lower the signal
Procedure, shortened: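 HepG2 cells transiently transfected with multiple cis-promoter-regulated reporter transcription units, so endogenous transcription factor activity is measured. Reporter mRNA read 24 hours after dosing by RT-PCR, fluorescent labelling and capillary electrophoresis; bidirectional fitting against DMSO.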

[15] = target: Steroid hormone receptor ERR1 (Homo sapiens) (UniProt P11474); assay: ATG_ERRa_TRANS: Attagene TRANS-FACTORIAL HepG2 Assay for human Estrogen-Related Receptor alpha (ERRa) (AID 2282971; active = hit-call score of the fitted dose curve at least 0.9, where 1 is the maximum); settings: HepG2 Attagene TRANS reporter, ERRa transactivation
Procedure, shortened: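 Reporter transcript induction was quantified by RT-PCR and capillary electrophoresis of FAM-labelled, HpaI-cut products after 24 h treatment of HepG2 cells carrying transiently transfected GAL4-UAS reporter units and an exogenous ERRa-Gal4 fusion; activity scored as increase over DMSO.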

[16] = target: Estrogen-related receptor gamma (Homo sapiens) (UniProt P62508); assay: ATG_ERRg_TRANS: Attagene TRANS-FACTORIAL HepG2 Assay for human Estrogen-Related Receptor gamma (ERRg) (AID 2282977; active = hit-call score of the fitted dose curve at least 0.9, where 1 is the maximum;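 also: hits increase reporter signal over DMSO so potencies reflect activators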); settings: HepG2 Attagene TRANS reporter, ERRg transactivation
Procedure, shortened: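 HepG2 cells transiently transfected with multiplexed GAL4-UAS reporter units and chimeric NR-Gal4 constructs were exposed to test chemicals for 24 h. Reporter mRNA was measured by RT-PCR, 6-FAM primer extension, HpaI digestion and capillary electrophoresis; gain-of-signal versus DMSO.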

[17] = target: Glucocorticoid receptor (Homo sapiens) (UniProt P04150); assay: ATG_GR_TRANS: Attagene TRANS-FACTORIAL HepG2 Assay for human Glucocorticoid Receptor (GR) (AID 2282978; active = hit-call score of the fitted dose curve at least 0.9, where 1 is the maximum;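 also: activators score as hits since higher reporter transcript over DMSO is fitted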); settings: HepG2 Attagene TRANS GR reporter, mRNA transcription
Procedure, shortened: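 In this trans-factorial format, exogenous NR-GAL4 chimeric proteins in transfected HepG2 cells regulate GAL4-UAS reporter transcription. After 24 h treatment, reporter mRNA induction relative to DMSO is read by RT-PCR and capillary electrophoresis.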

[18] = target: Bile acid receptor (Homo sapiens) (UniProt Q96RI1); assay: ATG_FXR_TRANS: Attagene TRANS-FACTORIAL HepG2 Assay for Farnesoid X Receptor (FXR) (AID 2282979; active = hit-call score of the fitted dose curve at least 0.9, where 1 is the maximum;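 also: hits raise reporter mRNA above DMSO so AC50 marks FXR activation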); settings: HepG2 Attagene TRANS FXR-GAL4 reporter transcription
Procedure, shortened: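 Transient transfection of HepG2 with multiplexed GAL4-UAS reporter units; exogenous FXR-GAL4 chimera. Dose 24 h → TriZol RNA → oligo(dT) RT → PCR, 6-FAM primer extension, HpaI cut → CE. Gain vs DMSO.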

[19] = target: Nuclear receptor subfamily 1 group I member 3 (Homo sapiens) (UniProt Q14994); assay: ATG_CAR_TRANS: Attagene TRANS-FACTORIAL HepG2 Assay for human Constitutive Androstane Receptor (CAR) (AID 2282969; active = hit-call score of the fitted dose curve at least 0.9, where 1 is the maximum;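 also: activators raise reporter mRNA above DMSO so AC50 marks induction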); settings: HepG2 Attagene TRANS-FACTORIAL CAR reporter
Procedure, shortened: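 HepG2 cells transiently transfected with multiplexed GAL4-UAS reporter units expressing chimeric NR-Gal4 proteins; compound exposure 24 h. Reporter mRNA measured by RT-PCR, 6-FAM labelling, HpaI digestion and capillary electrophoresis; gain-of-signal fitted against DMSO baseline.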

Measured: AC50

Chain of Glucocorticoid receptor (Homo sapiens) (P04150 whole entry, looked up, the tested form may be a part): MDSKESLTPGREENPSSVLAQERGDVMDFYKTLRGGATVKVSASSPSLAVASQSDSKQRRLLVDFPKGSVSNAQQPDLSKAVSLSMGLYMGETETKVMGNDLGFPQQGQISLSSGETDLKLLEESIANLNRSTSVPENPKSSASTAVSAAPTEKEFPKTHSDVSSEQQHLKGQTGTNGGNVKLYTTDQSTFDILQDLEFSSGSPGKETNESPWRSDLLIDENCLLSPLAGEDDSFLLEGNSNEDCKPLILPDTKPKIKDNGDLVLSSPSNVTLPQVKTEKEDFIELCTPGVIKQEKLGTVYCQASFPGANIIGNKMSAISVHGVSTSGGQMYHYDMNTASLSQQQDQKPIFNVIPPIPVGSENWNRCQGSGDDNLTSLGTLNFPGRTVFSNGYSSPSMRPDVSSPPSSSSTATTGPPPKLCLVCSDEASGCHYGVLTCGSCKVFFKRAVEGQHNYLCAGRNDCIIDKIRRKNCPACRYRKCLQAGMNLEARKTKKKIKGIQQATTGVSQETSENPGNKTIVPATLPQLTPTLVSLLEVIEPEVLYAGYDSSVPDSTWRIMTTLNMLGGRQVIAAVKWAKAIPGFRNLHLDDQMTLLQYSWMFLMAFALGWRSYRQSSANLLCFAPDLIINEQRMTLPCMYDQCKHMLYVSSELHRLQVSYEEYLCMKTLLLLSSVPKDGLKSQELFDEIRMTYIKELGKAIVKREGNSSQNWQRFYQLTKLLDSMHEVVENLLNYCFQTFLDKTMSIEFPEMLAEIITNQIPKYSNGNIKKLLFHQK
Chain of Signal transducer and activator of transcription 3 (Homo sapiens) (P40763 whole entry, looked up): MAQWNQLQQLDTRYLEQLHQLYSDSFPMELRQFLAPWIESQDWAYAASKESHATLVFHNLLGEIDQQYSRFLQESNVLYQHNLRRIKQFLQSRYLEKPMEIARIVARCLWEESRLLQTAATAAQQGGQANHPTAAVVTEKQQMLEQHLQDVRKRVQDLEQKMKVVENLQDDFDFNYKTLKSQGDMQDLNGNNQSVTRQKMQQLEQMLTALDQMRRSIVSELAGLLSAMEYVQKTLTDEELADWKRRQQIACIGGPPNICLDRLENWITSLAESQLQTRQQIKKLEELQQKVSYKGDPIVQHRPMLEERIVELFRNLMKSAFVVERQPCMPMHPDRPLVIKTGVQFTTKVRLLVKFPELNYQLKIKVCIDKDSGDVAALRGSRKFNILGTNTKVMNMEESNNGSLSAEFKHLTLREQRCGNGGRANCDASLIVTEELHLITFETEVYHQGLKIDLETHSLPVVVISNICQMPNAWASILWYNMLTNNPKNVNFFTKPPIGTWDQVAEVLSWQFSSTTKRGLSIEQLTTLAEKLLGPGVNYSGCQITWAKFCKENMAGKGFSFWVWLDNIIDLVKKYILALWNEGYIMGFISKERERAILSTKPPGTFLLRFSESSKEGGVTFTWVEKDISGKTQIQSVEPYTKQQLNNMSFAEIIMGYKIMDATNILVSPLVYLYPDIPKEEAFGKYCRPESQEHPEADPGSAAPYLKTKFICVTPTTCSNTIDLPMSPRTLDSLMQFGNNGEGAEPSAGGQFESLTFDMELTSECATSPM
Chain of Paired box protein Pax-6 (Homo sapiens) (P26367 whole entry, looked up): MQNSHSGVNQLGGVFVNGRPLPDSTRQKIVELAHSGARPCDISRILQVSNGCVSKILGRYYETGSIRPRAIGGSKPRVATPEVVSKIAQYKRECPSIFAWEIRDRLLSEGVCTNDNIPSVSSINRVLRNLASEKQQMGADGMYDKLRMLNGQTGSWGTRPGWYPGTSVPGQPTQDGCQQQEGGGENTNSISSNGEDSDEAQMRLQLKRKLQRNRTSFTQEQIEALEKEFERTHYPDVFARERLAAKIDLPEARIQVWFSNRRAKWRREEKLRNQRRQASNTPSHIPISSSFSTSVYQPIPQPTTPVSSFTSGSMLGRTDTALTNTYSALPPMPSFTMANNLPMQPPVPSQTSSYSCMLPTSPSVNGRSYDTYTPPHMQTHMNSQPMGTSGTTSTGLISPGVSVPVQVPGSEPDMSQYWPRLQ
Chain of Estrogen-related receptor gamma (Homo sapiens) (P62508 whole entry, looked up, the tested form may be a part): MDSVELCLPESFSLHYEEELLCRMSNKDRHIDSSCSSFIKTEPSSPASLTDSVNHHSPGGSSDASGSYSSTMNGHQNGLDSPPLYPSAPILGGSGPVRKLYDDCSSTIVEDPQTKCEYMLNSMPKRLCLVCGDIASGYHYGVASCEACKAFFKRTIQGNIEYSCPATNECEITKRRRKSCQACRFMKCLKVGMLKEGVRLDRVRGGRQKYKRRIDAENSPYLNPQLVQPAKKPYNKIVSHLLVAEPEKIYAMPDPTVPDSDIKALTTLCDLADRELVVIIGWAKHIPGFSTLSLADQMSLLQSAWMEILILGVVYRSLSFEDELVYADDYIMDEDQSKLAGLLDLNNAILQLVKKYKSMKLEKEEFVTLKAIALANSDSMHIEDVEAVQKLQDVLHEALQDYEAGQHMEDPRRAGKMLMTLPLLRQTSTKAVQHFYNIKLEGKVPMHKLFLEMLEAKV
Chain of X-box-binding protein 1 (Homo sapiens) (P17861 whole entry, looked up): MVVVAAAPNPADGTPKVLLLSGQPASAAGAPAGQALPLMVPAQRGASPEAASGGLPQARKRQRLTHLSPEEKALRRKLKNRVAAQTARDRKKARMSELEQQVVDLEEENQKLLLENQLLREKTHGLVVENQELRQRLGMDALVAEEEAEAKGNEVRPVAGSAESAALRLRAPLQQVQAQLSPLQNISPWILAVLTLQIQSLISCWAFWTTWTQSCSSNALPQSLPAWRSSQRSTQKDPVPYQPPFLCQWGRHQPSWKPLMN
Chain of Transcription factor Sp1 (Homo sapiens) (P08047 whole entry, looked up): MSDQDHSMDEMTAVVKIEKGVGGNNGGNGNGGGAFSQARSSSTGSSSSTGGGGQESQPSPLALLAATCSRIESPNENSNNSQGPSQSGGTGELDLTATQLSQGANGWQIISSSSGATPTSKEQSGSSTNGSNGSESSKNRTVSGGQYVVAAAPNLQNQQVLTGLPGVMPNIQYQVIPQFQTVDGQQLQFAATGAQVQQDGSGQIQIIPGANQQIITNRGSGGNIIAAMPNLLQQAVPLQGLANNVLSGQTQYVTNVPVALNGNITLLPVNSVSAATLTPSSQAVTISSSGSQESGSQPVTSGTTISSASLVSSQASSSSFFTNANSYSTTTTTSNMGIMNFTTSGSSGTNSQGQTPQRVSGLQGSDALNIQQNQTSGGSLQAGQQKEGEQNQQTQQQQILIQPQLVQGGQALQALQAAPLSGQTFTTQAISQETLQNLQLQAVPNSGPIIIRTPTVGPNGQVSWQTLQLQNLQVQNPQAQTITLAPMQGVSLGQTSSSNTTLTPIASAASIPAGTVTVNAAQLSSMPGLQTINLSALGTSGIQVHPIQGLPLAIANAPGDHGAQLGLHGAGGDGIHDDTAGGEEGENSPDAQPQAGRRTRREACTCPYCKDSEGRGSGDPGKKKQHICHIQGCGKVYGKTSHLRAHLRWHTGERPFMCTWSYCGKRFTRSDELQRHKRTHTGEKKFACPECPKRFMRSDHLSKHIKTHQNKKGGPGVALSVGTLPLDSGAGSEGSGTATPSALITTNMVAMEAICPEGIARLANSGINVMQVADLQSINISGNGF
Chain of Steroid hormone receptor ERR1 (Homo sapiens) (P11474 whole entry, looked up, the tested form may be a part): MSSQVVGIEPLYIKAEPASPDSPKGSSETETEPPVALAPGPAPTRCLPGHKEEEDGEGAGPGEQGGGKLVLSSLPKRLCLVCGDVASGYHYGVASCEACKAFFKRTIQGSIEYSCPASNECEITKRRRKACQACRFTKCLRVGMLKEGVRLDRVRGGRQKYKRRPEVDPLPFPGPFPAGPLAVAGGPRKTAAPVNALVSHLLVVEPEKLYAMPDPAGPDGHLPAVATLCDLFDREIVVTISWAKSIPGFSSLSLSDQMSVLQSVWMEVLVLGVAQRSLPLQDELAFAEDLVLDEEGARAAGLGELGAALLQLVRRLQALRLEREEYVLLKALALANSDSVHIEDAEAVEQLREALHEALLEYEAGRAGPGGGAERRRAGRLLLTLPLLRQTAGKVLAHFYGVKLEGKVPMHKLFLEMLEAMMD
Chain of Bile acid receptor (Homo sapiens) (Q96RI1 whole entry, looked up, the tested form may be a part): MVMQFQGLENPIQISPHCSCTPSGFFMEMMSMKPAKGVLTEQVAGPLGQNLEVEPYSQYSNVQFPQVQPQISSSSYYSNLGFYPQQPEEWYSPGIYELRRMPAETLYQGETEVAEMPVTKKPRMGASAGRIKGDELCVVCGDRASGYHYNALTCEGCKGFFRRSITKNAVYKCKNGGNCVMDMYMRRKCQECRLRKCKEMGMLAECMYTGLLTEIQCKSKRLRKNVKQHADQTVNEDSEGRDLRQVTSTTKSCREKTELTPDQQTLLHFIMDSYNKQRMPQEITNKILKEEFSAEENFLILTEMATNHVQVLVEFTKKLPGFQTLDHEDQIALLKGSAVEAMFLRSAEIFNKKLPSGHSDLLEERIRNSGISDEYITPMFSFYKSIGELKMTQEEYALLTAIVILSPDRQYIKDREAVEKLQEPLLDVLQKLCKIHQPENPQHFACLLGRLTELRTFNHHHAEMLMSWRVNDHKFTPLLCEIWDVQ
Chain of Nuclear receptor subfamily 1 group I member 3 (Homo sapiens) (Q14994 whole entry, looked up, the tested form may be a part): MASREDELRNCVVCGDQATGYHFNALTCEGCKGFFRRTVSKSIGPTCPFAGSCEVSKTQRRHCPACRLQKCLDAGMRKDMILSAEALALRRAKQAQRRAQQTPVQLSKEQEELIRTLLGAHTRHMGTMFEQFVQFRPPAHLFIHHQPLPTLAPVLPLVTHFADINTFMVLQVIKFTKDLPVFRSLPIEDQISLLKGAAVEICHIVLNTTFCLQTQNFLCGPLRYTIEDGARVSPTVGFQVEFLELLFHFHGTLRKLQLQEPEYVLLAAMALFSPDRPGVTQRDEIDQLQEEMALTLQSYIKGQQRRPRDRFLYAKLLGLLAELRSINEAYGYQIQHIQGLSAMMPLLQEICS

CNS(=O)(=O)c1cc(C(=O)N2CCC(CCN3C4CCC3CC(n3c(C)nc5ccccc53)C4)(c3cccc(F)c3)CC2)c(Cl)cc1F (centres undefined)
active: [2] 1.08 µM | [3] 3.63 µM | [6] 3.32 µM | [11] 5.14 µM
not listed: [14] | [15] | [16] | [17] | [18] | [19]
inactive: all other assays above

CCOC(=O)c1ccc(C2CCC(NC[C@H](O)COc3ccc(O)c(NS(C)(=O)=O)c3)CC2)cc1 (some centres undefined)
active: [1] 46.5 µM | [3] 57.5 µM | [14] 48.3 µM | [11] 48.5 µM | [12] 54.4 µM | [18] 33 µM
not listed: [19]
inactive: all other assays above

COC(=O)CC(=O)OC
not listed: [13] | [15] | [16] | [18] | [19]
inactive: all other assays above

O=C(O)c1cccc(N(Cc2cccnc2)c2ccc(OC(F)F)c(OC(F)F)c2)c1
active: [2] 26.2 µM | [3] 25.1 µM | [14] 100 µM
not listed: [13] | [15] | [17] | [18] | [19]
inactive: all other assays above

O=C(O)CCN(C1(C(=O)NO)CCCC1)S(=O)(=O)c1ccc(Oc2ccc(F)cc2)cc1
not listed: [14] | [15] | [16] | [17] | [18]
inactive: all other assays above

CC1=CC(=O)CC(C)(C)C1
active: [2] 50 µM
not listed: [15] | [16] | [18] | [19]
inactive: all other assays above

COc1ccc2sc(C(=O)Nc3nnn[nH]3)c(OC(C)C)c2c1
active: [1] 129 µM | [3] 12.3 µM | [6] 39.7 µM | [8] 70.7 µM | [9] 130 µM | [11] 157 µM | [12] 156 µM
not listed: [13] | [15] | [19]
inactive: all other assays above

O=C(CCCCCCCCc1cccnc1)N1CCC(C=C(c2ccccc2)c2ccccc2)CC1
active: [1] 9.32 µM | [2] 0.438 µM | [3] 1.07 µM | [5] 8.56 µM | [6] 8.12 µM | [7] 19.5 µM | [8] 16.1 µM | [14] 8.08 µM | [11] 1.85 µM | [12] 3.5 µM | [17] 100 µM
inactive: [4] | [9] | [10] | [15]
